# Screens from PubChem.
# rCAG RNA binder: molecules binding r(CAG) RNA repeats. AID 651821. inhibition, % at 3 µM. 370,000 compounds, 1.3% hits. r(CAG) RNA repeat, TO-PRO-1 dye displacement fluorescence;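 active = inhibition above the plate cutoff, the mean of all test compounds on that plate plus 3 SD, cut at about 35% in these data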;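 note: 0% = DMSO alone and 100% = 100 µM mitoxantrone as full dye displacement; higher means more dye released from RNA so lower well fluorescence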
# PRMT1 inh: blocks human protein arginine methyltransferase 1 | inhibition, % at 2.79 µM | Q99873 | recombinant PRMT1, activity-based probe fluorescence polarization | 370,000 compounds, 1.3% hits;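 active = inhibition above about 21% made by adding two undisclosed values, limit read from the data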
# ABHD5-PLIN5 inh: ABHD5-PLIN5 protein interaction inhibition; inhibition, % at 4 µM; 360,000 compounds, 0.78% hits; Q00G26+Q8WTS1; Split G. princeps luciferase complementation, luminescence, 4 h;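 active = inhibition above the mean inhibition across every tested compound plus 3 SD, cut at about 22% in these data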;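 note: 0% = DMSO only wells and the 100% control is not disclosed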
# TLR9-MyD88 inh: TLR9-MyD88 interaction inhibition | CHO BLA complementation TLR9-MyD88, CCF4 FRET ratio | 340,000 compounds, 0.21% hits | inhibition, % at 4.98 µM | AID 504734 | Q9NR96+Q99836;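 active = inhibition above the mean over all tested compounds plus 3 SD, cut at about 21% in these data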;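 note: 0% = DMSO only wells and 100% = clavulanate BLA inhibitor control wells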
# TLR4-MyD88 BLA: blocks binding of human TLR4 to MyD88 | O00206+Q99836 | 200,000 compounds, 0.18% hits | AID 861 | HeLa CL3-4 TLR4/MyD88 BLA complementation, FRET ratio | inhibition, % at 8.4 µM; in the data active = inhibition above about 25%;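 note: 0% = vehicle and 100% = reference inhibitor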
# NOD2-RIPK2 inh: inhibitors of human NOD2-RIPK2 interaction. inhibition, % at 4.98 µM. O43353. CHO BLA complementation NOD2-RIPK2, CCF4 ratio. 360,000 compounds, 0.38% hits; in the data active = inhibition above about 21%;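 note: 0% = vehicle only and 100% = reference blocker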
# Target sequence (O43353 whole entry, looked up): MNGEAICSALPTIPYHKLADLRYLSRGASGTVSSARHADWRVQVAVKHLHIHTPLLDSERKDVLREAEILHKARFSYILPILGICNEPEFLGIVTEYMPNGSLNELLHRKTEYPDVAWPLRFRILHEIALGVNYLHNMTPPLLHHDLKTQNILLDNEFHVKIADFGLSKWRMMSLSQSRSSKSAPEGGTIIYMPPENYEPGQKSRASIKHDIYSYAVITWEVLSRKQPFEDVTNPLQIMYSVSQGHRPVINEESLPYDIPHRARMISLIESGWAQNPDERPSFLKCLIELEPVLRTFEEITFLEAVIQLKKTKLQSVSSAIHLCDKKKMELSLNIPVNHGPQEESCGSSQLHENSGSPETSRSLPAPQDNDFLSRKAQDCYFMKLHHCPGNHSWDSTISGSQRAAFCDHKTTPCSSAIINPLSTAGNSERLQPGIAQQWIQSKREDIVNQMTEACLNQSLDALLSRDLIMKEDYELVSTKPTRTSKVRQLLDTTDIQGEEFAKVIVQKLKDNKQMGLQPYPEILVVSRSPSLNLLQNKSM
# rCAG bind conf: r(CAG) RNA repeat binding, confirmation; shares compounds with rCAG RNA binder; TO-PRO-1 dye displacement fluorescence; inhibition, % at 3 µM; 4,300 compounds, 70% hits; AID 652065;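 active = inhibition above a per-plate cutoff, the mean inhibition of sample wells plus 3 SD, cut at about 35% in these data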;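 note: loss of TO-PRO-1 fluorescence as compound displaces dye from 1x1 AA loop RNA; 0% = DMSO only wells and 100% = 100 µM mitoxantrone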
# DNA CAG counter: disrupts DNA CAG TO-PRO-1 complex, flagging rCAG hits; inhibition, % at 3 µM; d(CAG) DNA oligo TO-PRO-1 dye displacement, fluorescence; 4,300 compounds, 94% hits; shares compounds with rCAG RNA binder;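 active = inhibition above its plate's cutoff, the mean test-well inhibition plus 3 SD, cut at about 4.8% in these data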;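 note: 0% = DNA dye mix with DMSO and 100% = 100 µM mitoxantrone; hits displace the dye from DNA and so lower well fluorescence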
# dCAG dye DR: counter-screen for rCAG binders: inhibitors of DNA CAG TO-PRO-1 complex; shares compounds with rCAG RNA binder; DNA CAG/GTC duplex TO-PRO-1 dye displacement fluorescence; IC50, µM; 250 compounds, 20% hits; AID 686960; in the data active = IC50 below about 10 µM
# Numbers without * were called inactive; i = inactive; x = no result given. This is a sample that favours compounds with a hit; in the whole collection about 3.3% have one here.
SMILES,rCAG RNA binder,PRMT1 inh,ABHD5-PLIN5 inh,TLR9-MyD88 inh,TLR4-MyD88 BLA,NOD2-RIPK2 inh,rCAG bind conf,DNA CAG counter,others
Cc1ccc(S(=O)(=O)Nc2c(C(=O)O)[nH]c3ccccc23)cc1C,46*,0,-3,3,x,-9,34,11*,
O=Cc1cc(OCc2ccccc2)ccc1[B-](F)(F)F,5,-7,22,-7,x,-12,x,x,
O=C(Nc1cccc(Oc2ccc(C(=O)O)c(C(=O)O)c2)c1)c1ccc(-c2ccccc2)cc1,58*,0,13,3,x,-12,53*,19*,
CCN1/C(=C/C=C/c2sc3ccccc3[n+]2CC)Sc2ccccc21,x,x,9,-8,x,4,x,x,
CCN(Cc1ccccc1)C(=O)CS(=O)(=O)c1ccccc1,-2,3,-2,-13,7,-4,x,x,
CCc1ccc([C@@H]2CC=C(C(=O)O)[C@H](c3ccccc3F)N2S(=O)(=O)c2ccc(C)cc2)cc1,69*,-1,-5,3,x,3,73*,35*,
Cc1nc(Cl)c2c(n1)N(CC(N)=O)C(=O)CO2,-5,-5,-1,-7,-14,-2,x,x,
Cc1ccc(NC(=S)N(Cc2ccc(Cl)cc2)Cc2ccc(C(=O)O)cc2)cc1Cl,76*,4,-3,3,-8,-11,69*,28*,dCAG dye DR=i
CC(=O)c1ccc(OCc2c(-c3ccccc3)nnn2CC(=O)NS(=O)(=O)c2ccccc2C)cc1,52*,-3,-10,x,x,-6,49*,14*,
CC(=O)Nc1ccc(S(=O)(=O)Nc2nc3ccccc3nc2Cl)cc1,5,-1,0,-7,x,0,x,x,
Cc1cc(C)c(NC(=O)CCCN2CCN(C)CC2)c(C)c1,-7,1,5,-4,-16,0,x,x,
O=C(N/N=C/c1sc2ccccc2c1O)c1ccccc1,x,x,-6,7,-8,8,x,x,
S=c1[nH]nc(COc2ccccc2)n1/N=C/c1ccncc1,-1,-5,10,-3,8,12,x,x,
Cc1ccc(S(=O)(=O)NC(=O)Cn2nnc(-c3ccccc3)c2COc2ccc3ccccc3c2)cc1,80*,7,-2,x,x,-5,86*,50*,
COc1cc([N+](=O)[O-])ccc1NC(=S)NNC(=O)CCC(=O)Nc1ccccc1Cl,64*,1,4,7,x,-1,49*,14*,
CCc1ccc([C@@H]2CC=C(C(=O)O)[C@H](c3ccc(Cl)cc3)N2S(=O)(=O)c2ccc(C)cc2)cc1,83*,3,-6,9,x,0,85*,54*,
CN(Cc1ccc(F)cc1)S(=O)(=O)c1nnc(NC(=O)c2ccccc2Br)s1,68*,1,-8,-10,x,1,48*,14*,
COc1ccc(N2C(=O)C3C(c4ccc(C(=O)O)cc4)NC(Cc4ccccc4)(C(=O)O)C3C2=O)c([N+](=O)[O-])c1 (centres undefined),37*,13,-4,4,12,-3,18,6.6*,
Cc1ccc([C@H]2C(C(=O)O)=C[C@@H](C(C)(C)C)N2S(=O)(=O)c2ccc(C)cc2)cc1,42*,4,-3,-5,x,-2,34,12*,
COc1ccc(-n2c(O)c(/C=N/NS(=O)(=O)c3ccc(C)cc3)c3ccccc3c2=O)cc1OC,66*,-5,-3,4,-6,11,59*,24*,
Cn1c(=O)c(C#N)c(-c2ccc(F)cc2)c2cc(C(=O)c3cc(Cl)cc(Cl)c3O)cnc21,75*,0,-12,-3,x,4,83*,41*,
CCc1nnc(NS(=O)(=O)c2ccc(N=Cc3c(C)[nH]n(-c4cccc(Cl)c4)c3=O)cc2)s1,53*,2,-23,1,-10,2,86*,63*,
O=C(CSc1nnc(NC(=O)c2ccc(F)cc2F)s1)NC1CC1,-2,2,-3,2,x,-8,x,x,
CCOc1ccc2nc(NC(=O)Nc3cccs3)sc2c1,64*,0,0,0,-6,-15,29,28*,
Cc1cc(C(=O)O)c(CSCc2cc(C(=O)O)oc2C)o1,3,0,-1,-3,1,2,x,x,
SMILES,rCAG RNA binder,PRMT1 inh,ABHD5-PLIN5 inh,TLR9-MyD88 inh,TLR4-MyD88 BLA,NOD2-RIPK2 inh,rCAG bind conf,DNA CAG counter,others
Cc1c(CCC(=O)NCCC(=O)O)c(=O)oc2c(C)c3oc4c(c3cc12)CCCC4,42*,1,-2,1,x,-3,38*,10*,
COc1cc2c(cc1OC)C(=O)C(c1ccc3c(c1)OCO3)CC2 (centres undefined),-2,0,2,1,x,-20,x,x,
C=CCN(C(=O)CNS(=O)(=O)c1ccccc1)C(C(=O)NCCOC)c1cccnc1 (centres undefined),0,1,-5,-6,x,-3,x,x,
Cc1sc2nc(SCc3ccc(C(=O)O)cc3)n(Cc3ccco3)c(=O)c2c1C,55*,1,8,-7,x,-3,57*,20*,
COC(=O)c1cccc(CSc2nc(-c3ccccc3)c(C#N)c(=O)[nH]2)c1,75*,6,5,7,x,4,63*,23*,
COc1ccc(-c2nc3ccc(C)cn3c2Cc2ccccc2C(F)(F)F)cc1OC,2,3,x,x,x,x,x,x,
Cc1cc(Cl)ccc1OC(C)C(=O)Nc1ccc(S(=O)(=O)Nc2cnc3ccccc3n2)cc1 (centres undefined),80*,1,-10,2,7,-4,90*,57*,
COc1ccc(/C=C2/SC(=O)N(CCC(=O)Nc3ccc(S(=O)(=O)Nc4nccs4)cc3)C2=O)cc1,84*,4,3,-6,-3,-5,82*,49*,
O=C(c1ccc2c(=O)n(Cc3ccccc3Cl)c(=S)[nH]c2c1)N1CCCC1,4,-2,-5,-5,x,0,x,x,
CC(Oc1ccc2c(c1)oc(=O)c1ccccc12)C(=O)NC(Cc1c[nH]c2ccc(O)cc12)C(=O)O (centres undefined),43*,22*,-1,2,x,-10,27,6.1*,
O=C1NN(c2ccccc2)C(=O)/C1=C/c1ccc(Sc2cccc3ccccc23)o1,48*,6,-5,-4,-4,-8,92*,68*,
C[C@H]1COc2cc(Br)ccc2S(=O)(=O)N1Cc1cn(Cc2ccco2)nn1,1,-8,x,x,x,x,x,x,
